# Source: PubChem (The Scripps Research Institute Molecular Screening Center)
# A selection: hits, their analogues and other compounds. The true share with any hit is near 1.1%.
# HTR5A inv ctr = counter-screen for OPRM1-OPRD1 inverse agonists: human HTR5A inverse agonism | P47898 | HTR5A cell line, luminescence | AID 504634 | 340,000 tested, 0.083% active | inhibition, % at 9.3 µM; in the data active = inhibition mostly above about 23%, no sharp cut-off; inactive = mostly below about 18%;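 also: 0% = cells with DMSO and 100% = no-cell wells with DMSO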
# Target sequence (P47898 whole entry, looked up): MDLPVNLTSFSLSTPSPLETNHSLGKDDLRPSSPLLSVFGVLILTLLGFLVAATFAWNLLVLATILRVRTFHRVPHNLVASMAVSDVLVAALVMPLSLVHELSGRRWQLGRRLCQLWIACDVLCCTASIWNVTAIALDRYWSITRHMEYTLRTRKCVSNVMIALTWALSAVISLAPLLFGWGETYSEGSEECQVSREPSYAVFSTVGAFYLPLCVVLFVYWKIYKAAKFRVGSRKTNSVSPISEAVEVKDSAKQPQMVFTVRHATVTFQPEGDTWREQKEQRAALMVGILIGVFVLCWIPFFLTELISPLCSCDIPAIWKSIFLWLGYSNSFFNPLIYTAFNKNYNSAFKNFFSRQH
# MOR-DOR inv ag = mu-delta opioid heterodimer inverse agonism; P35372+P41143; cell-based MOR-DOR heterodimer luminescence; inhibition, % at 9.3 µM; 340,000 tested, 0.21% active; in the data active = inhibition above about 22%, passing the limit was not always enough;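 also: 0% = cells with DMSO and 100% = wells without cells with DMSO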
# HTR5A ag = counter-screen for OPRM1-OPRD1 agonists: human HTR5A agonism | HTR5A agonist assay, luminescence, cell-based | activation, % at 9.3 µM | 340,000 tested, 0.61% active; in the data active = activation mostly above about 9.5%, no sharp cut-off; inactive = mostly below about 7.6%;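 also: 0% = cells with vehicle only and 100% = reference agonist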
# MOR-DOR ag = OPRM1-OPRD1 heterodimerization agonism. P35372+P41143. cells, luminescence. activation, % at 9.3 µM. 340,000 tested, 0.3% active; in the data active = activation above about 18%;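 also: 0% = vehicle-treated cells and 100% = reference agonist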
# Starred values were filed as active, the others as inactive.
SMILES,HTR5A inv ctr,MOR-DOR inv ag,HTR5A ag,MOR-DOR ag
CC(C)CN1CCN(Cc2nc(C(C)C)cs2)CC1CCO (stereo not given),-30.1,1.2,10.7*,-0.2
Cc1ccc(S(=O)(=O)NN=C2C3CC4CC(C3)CC2C4)cc1[N+](=O)[O-],-58.1,2.0,12.4,-0.4
CC(C)n1cc(CN2CCC(C(=O)Nc3ccc(Oc4ccccc4F)cc3)CC2)cn1,0.8,6.2,0.8,-1.2
CCOC(=O)C(=CNc1ccc(NC2=NCC(C)S2)cc1)C(=O)OCC (stereo not given),-25.6,-18.4,9.8*,3.6
O=C(Cc1c[nH]c2ccccc12)NCc1ccncc1,17.1,2.3,10.9*,-0.5
COc1ccc(N(C(=O)c2ccco2)C(C(=O)NC2CCCCC2)c2cccs2)cc1OC (stereo not given),-15.8,12.1,5.7,-2.1
S=C(Nc1ccccc1Oc1ccccc1)Nc1cccc(Cl)c1Cl,-8.9,-5.5,3.4,1.1
Cc1ccc(C(C)C)c(OCc2ccc(C(=O)N/N=C/c3ccc(O)c(O)c3)cc2)c1,-38.2,-19.5,14.2*,3.2
CCC(C)(C)NC(=O)c1ccc(S(=O)(=O)N2CCCCCC2)cc1,-1.9,9.4,0.7,-1.8
CCCSC1=C(C#N)C(c2ccc(OC)cc2)C2=C(CC(C)(C)CC2=O)N1 (stereo not given),-40.5,3.4,10.7*,-0.6
Cc1c(NCc2nc3ccccc3[nH]2)c(=O)n(-c2ccccc2)n1C,-21.5,8.3,12.1*,-1.4
Cc1cccc(OC(=O)c2ccc3nccnc3c2)c1,-13.7,-6.1,9.4*,1.1
Cc1ccc(NC(=O)c2cc(-c3ccc(F)cc3)on2)cc1C,-12.6,12.3,4.6,-2.3
COc1ccc(C(=O)NC(=S)Nc2nnn(C)n2)cc1,21.0,27.1,-3.1,-6.0
CC(C)(C)c1ccc(C(=O)c2c[nH]c(C(=O)NCCc3ccccn3)c2)cc1,-25.8,8.1,9.4*,-1.6
CCOC(=O)c1sc(N(Cc2ccccc2)C(=O)COC(=O)c2ccc(O)cc2)nc1C,-39.7,-73.8,11.4*,14.0
CCn1c(COc2ccccc2)nnc1SCC(=O)Nc1ccc(N2CCOCC2)cc1,18.4,13.3,-3.0,-2.1
CC(=O)c1sc2nc(SCC(=O)NCCc3ccccc3)[nH]c(=O)c2c1C,-27.1,23.4,12.8*,-7.1
CCCCOc1ccc(-c2c(C(=O)Nc3ccccc3)c(C)[nH]c(=S)c2C#N)cc1,-34.5,-22.8,13.9*,3.5
CNCc1cc(Br)c(OCC(=O)Nc2ccccc2OC)c(OC)c1,-11.2,2.4,4.0,-0.4
CC1CN(C(=O)CSc2nnc(-c3cccs3)n2N)CC(C)O1 (stereo not given),6.2,-4.7,-2.6,1.1
CCOC(=O)CNc1nc(Cl)nc(Nc2ccc(C)cc2)n1,6.3,-17.6,13.8*,3.5
C=CCN(c1ccccc1)S(=O)(=O)c1cccc(C(=O)N(CC)CC(=O)Nc2c(F)cccc2F)c1,6.8,5.4,0.7,-1.0
Cc1ccc(C)c(Nc2nc(-c3ccncc3)nc3ccccc23)c1,-31.2,-17.8,8.3,3.6
CCN1CCN(C(=O)C(Cc2ccccc2)NC(=O)c2ccc(Cl)c(S(=O)(=O)N(C)C)c2)CC1 (stereo not given),1.6,0.8,-0.6,-0.2
SMILES,HTR5A inv ctr,MOR-DOR inv ag,HTR5A ag,MOR-DOR ag
CCOc1ccccc1NS(=O)(=O)c1ccc(OC)c(OC)c1,15.4,1.9,-0.7,-0.4
O=C(c1ccc(-c2cccc(C(F)(F)F)c2)o1)N1CCCCCCC1,-9.8,-13.7,3.6,2.6
CN(C)S(=O)(=O)c1cccc(NC(=O)CSc2nc3c(cc2C#N)C(=O)CC(C)(C)C3)c1,-49.2,-36.6,13.5*,7.1
CCN1C(Nc2ccccc2)=NC[C@@H]1C,-6.1,-0.8,13.1*,0.2
COc1ccc(C(C(=O)NC2CCCCC2)N(C(=O)CCl)c2ccc(C)cc2)cc1 (stereo not given),-82.2,-142.6,30.8*,23.8*
CC(C)c1ccc(OCC(=O)NNC(=S)NC(=O)c2cccs2)c(Br)c1,1.4,16.4,11.8*,-3.1
O=C1C=CC(=O)c2c(O)c(N3CCN(CCO)CC3)c(Cl)c(O)c21,11.3,-109.1,-2.9,21.2*
Cc1cccc2sc(N(CCCN(C)C)C(=O)c3ccc(S(=O)(=O)N4CCc5ccccc5C4)cc3)nc12,-12.9,-102.4,3.5,18.0
CCN(CC)C(=O)C(C(=O)c1cccc([N+](=O)[O-])c1)n1cc(Cl)ccc1=O (stereo not given),-7.1,3.1,2.9,-0.6
Cc1nc2ccc(NC(=O)[C@@H](NC(=O)c3c(F)cccc3F)C(C)C)cc2s1,0.3,12.3,-0.1,-3.0
CCC(C)Sc1cc(-c2nc3ccc(C)cn3c2NCc2ccccc2)ccc1OC (stereo not given),10.3,-123.8,15.5*,21.4*
CCCCc1c(C)nn(-c2nnc3c4ccccc4n(C)c3n2)c1C,-41.7,-44.8,11.8*,8.2
CCN(CC)CCCN(C(=O)c1ccc(Br)cc1)c1nc(-c2ccc(OC)cc2)cs1,4.5,-36.0,2.3,6.5
CCOc1cc(C)c(S(=O)(=O)Nc2ccc(Cl)cn2)cc1C,-3.3,-3.6,14.0*,0.7
COCc1nc2oc3ccccc3c(=O)c2cc1C(=O)OC,1.9,-0.8,-0.5,0.2
CCOC(=O)C1(CC2CC2)CCN(Cc2cc(Cl)c(O)c(OC)c2)CC1,-8.4,-28.6,0.5,5.7
CCn1c(=O)cc(OCC(=O)NCCc2cccc(C)c2)c2ccccc21,-31.8,5.1,11.6*,-0.7
COc1cc(NC(=O)c2ccccc2)c(OC)cc1NC(=O)Cc1ccc(C)cc1,-35.4,-16.4,9.6*,3.5
CC12CCC(=O)N1C(C(=O)Nc1nnc(SCc3ccccc3F)s1)CS2 (stereo not given),-13.7,1.5,3.7,-0.3
O=S(=O)(NCc1ccccc1F)c1cccc(S(=O)(=O)N2CCOCC2)c1,-4.8,10.1,1.8,-1.9
C=CCOc1cccc(/C=C2\C(=O)N(Cc3ccc(C)cc3)C(C)=C2C(=O)OC)c1,0.9,-1.3,3.5,0.3
C=C(C)Cn1c(SCC#N)nc2ccccc2c1=O,-2.8,17.4,-0.8,-3.9
Clc1ccc(OCCCNCc2ccccc2)c2ccccc12,-38.6,-30.4,10.4*,6.6
Cc1ccc(CCNC(=O)Cc2ccc(NC3=NC4CS(=O)(=O)CC4S3)cc2)cc1 (stereo not given),-12.1,-1.0,-3.1,0.2
O=C(O)c1ccccc1C(=O)Nc1ccc(Br)c(C(F)(F)F)c1,-5.1,5.7,-3.6,-1.1
O=C(c1ccccc1F)N1C(=O)c2cccc3cccc1c23,-38.4,-13.2,12.2*,2.5
COc1ccc(Cc2nnc(SCc3c(C)noc3C)n2C2CCCCC2)cc1OC,-59.0,-6.2,12.0*,1.0
COC(=O)C1=C(O)CSC1=Nc1cccc(C(F)(F)F)c1,-0.8,12.9,13.8*,-2.6
C[C@H](C[C@H](O)[C@H]1OC1(C)C)C1=C2C[C@H](O)C3[C@@]4(C)CCC(=O)C(C)(C)C4CC[C@]3(C)[C@@]2(C)CC1 (stereo not given in full),-5.0,-72.1,1.7,12.5
